ssDAF-12 act: S. stercoralis DAF-12 nuclear receptor activators, primary screen, cell-based, luminescence, HEK293, GRIP1 co-expression, lit1-tk-luc; HEK293 ssDAF-12/GRIP1 lit1-tk-luc reporter; % of 3 µM dafachronic acid response; 370,000 tested, 1% active; AID 652126, 2013; Nuclear hormone receptor DAF-12 (Strongyloides stercoralis); activation, % at 6.8 µM;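 active means activation above the mean over all tested compounds plus 3 SD, cut at about 0.9% in these data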;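 further: 0% = DMSO-only wells and 100% = 3 µM delta7-dafachronic acid wells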
hgDAF12 agonist: H. glycines DAF-12 receptor agonists, primary screen, cell-based, luminescence, HEK293, GAL4 fusion, UAS-luciferase; Nuclear hormone receptor DAF-12 (Heterodera glycines), GAL4 fusion; HEK293 GAL4-hgDAF12 UAS-luciferase reporter, agonist luminescence; normalized to butyrate control; activation, % at 6.8 µM; 370,000 tested, 1.8% active; AID 687014, 2013;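 active means activation above a cutoff set at the mean of all screened compounds plus 3 SD, cut at about 10% in these data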;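 further: 0% = DMSO wells and 100% = sodium butyrate wells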
DAX1 inh-1: DAX1 (NR0B1) inhibitors, primary screen, cell-based, HEK293, Gal4-DAX1, luciferase luminescence; Nuclear receptor subfamily 0 group B member 1 (Homo sapiens), P51843; HEK293 Gal4-DAX1 luciferase reporter; inhibition, % at 6.75 µM; 340,000 tested, 0.99% active;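 active means inhibition above the mean over all tested compounds plus 3 SD, cut at about 4.2% in these data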;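 further: 0% = DAX1-transfected cells with DMSO and 100% = empty-vector control cells with DMSO; inhibition shows as a rise in luminescence from relieved DAX1 repression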
Target sequence (P51843 207-470 limits assumed): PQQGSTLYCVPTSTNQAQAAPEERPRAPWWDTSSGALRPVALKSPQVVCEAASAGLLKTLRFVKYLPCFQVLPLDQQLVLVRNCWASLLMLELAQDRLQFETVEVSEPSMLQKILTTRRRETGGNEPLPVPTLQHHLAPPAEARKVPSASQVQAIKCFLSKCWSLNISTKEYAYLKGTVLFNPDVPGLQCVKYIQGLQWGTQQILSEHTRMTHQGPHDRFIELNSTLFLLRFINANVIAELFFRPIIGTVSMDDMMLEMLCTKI
hcDAF-12 act: H. contortus DAF-12 nuclear receptor activators, primary screen, cell-based, luminescence, HEK293, lit1-tk-luc reporter; HEK293 hcDAF-12 lit1-tk-luc reporter; 0% DMSO, 100% Δ7-dafachronic acid; activation, % at 6.8 µM; 370,000 tested, 1.4% active; AID 652067, 2013;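 active means activation above the mean of all tested compounds plus 3 SD, cut at about 5.5% in these data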;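 further: 100% = response to 3 µM Δ7-dafachronic acid high control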
DAX1 inh-2: DAX1 (NR0B1) inhibitors on StAR promoter, primary screen, cell-based, luminescence, SF-1 (NR5A1), full-length DAX-1; HEK293T StAR-luciferase reporter, SF-1/DAX-1 repression relief; 370,000 tested, 1.1% active; inhibition, % at 6.8 µM;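 active means inhibition above the mean over all tested compounds plus 3 SD, cut at about 3.6% in these data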;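 further: 0% = DAX-1 cells with DMSO and 100% = cells lacking DAX-1 with DMSO; higher inhibition means more luminescence from relief of DAX-1 repression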
Active calls of the source: *; . = not tested or not shown. Shown are actives, neighbours in structure and some others; about 4.1% of the full set was active somewhere.

SMILES	ssDAF-12 act	hgDAF12 agonist	DAX1 inh-1	hcDAF-12 act	DAX1 inh-2
Cc1c(Cc2ccccc2)c(=O)oc2c(C)c(OCc3nn[nH]n3)ccc12	-1	-2	5.3*	-1	0
COc1ccc2c(c1)CN1C(=O)N(Cc3ccc(F)cc3)S(=O)(=O)CC21 (configuration not stated)	-1	1	.	0	0
CC(CN1CCN(Cc2ccccc2)CC1)c1ccccc1 (configuration not stated)	-1	1	1	-1	0
Cc1cc(C(=O)COC(=O)c2ccc(Cl)c(S(N)(=O)=O)c2)c(C)n1CC1CCCO1 (configuration not stated)	-1	-4	4.6*	-2	-1
N#CCSc1ccc(-c2nc3ccccc3[nH]2)cn1	0	11*	0	2	3
O=C(O)c1ccccc1/C=N/NC(=O)c1cc(-c2ccco2)nc2ccccc12	2.9*	4	0	3	0
Cc1ccc2nc(SCC(=O)c3cc(C)n(C)c3C)[nH]c2c1	0	0	0	-1	0
COC(=O)C1=C(C)N(C)C(=NCc2cccc(C(F)(F)F)c2)NC1c1ccccc1 (configuration not stated)	-1	-2	.	1	-1
c1ccc(CSCc2nc3ccccc3[nH]2)cc1	-1	7	2	6.4*	1
O=C(CCCC1=NS(=O)(=O)c2ccccc2N1)N1CCN(c2ccccc2Cl)CC1	-1	-3	.	-2	-1
Cc1noc(NS(=O)(=O)c2ccc(N/C=C\C(=O)c3ccncc3)cc2)c1C	-1	0	2	-1	1
Clc1ccccc1CSc1nc2ccncc2[nH]1	0	12*	-1	4	3
N=c1oc2ccc(Cl)cc2cc1C(=O)Nc1ccc(F)cc1	0	5	5.5*	4	1
COc1cc(-c2cnc3c(NC=O)cc(-c4ccccc4Cl)cn23)cc(OC)c1OC	-1	-8	.	1	4.2*
O=C(NCCNc1ccc([N+](=O)[O-])cc1)c1ccco1	-1	3	4.5*	-2	-1
CC1=C(C(=O)OCC2CCCO2)C(c2coc3ccccc3c2=O)C2=C(CCCC2=O)N1 (configuration not stated)	-1	-2	4.2*	5	-1
O=C1CCC(C(=O)OCC(=O)c2c[nH]c3ccccc23)=NN1	1	-1	-1	5.6*	0
Cc1ccc(C(=O)NC2CCCCN(Cc3cccc(F)c3)C2=O)cc1 (configuration not stated)	-1	5	.	2	0
Cc1cc(C)c2nc3sc(C(=O)N4CCOCC4)c(N)c3cc2c1	0	1	-2	5.7*	4.1*
c1ccc(-c2ncc(CSc3nncn3-c3ccccc3)s2)cc1	-1	0	0	0	-1
O=C(CSc1nc(-c2ccccc2)cs1)Nc1nccs1	-2	-2	0	-2	1
Cn1c(NC(=O)c2ccccc2)nc(Cc2ccccc2)c1Cc1ccccc1	-1	-2	.	-3	0
COc1ccc(CC2(CO)CCN(Cc3cnn(C)c3C)CC2)cc1	-2	1	4.9*	-1	-1
CCc1nc2ccc(C(=O)NCc3ccc(OC)cc3)cn2c1N(CCC(C)C)CCN(C)C	1.2*	1	.	2	1
Cc1ccc(-c2cc(C(=O)NN=Cc3cccc(Oc4ccccc4)c3)[nH]n2)cc1C	-1	1	.	-3	0
SMILES	ssDAF-12 act	hgDAF12 agonist	DAX1 inh-1	hcDAF-12 act	DAX1 inh-2
CCCCOCCCNC(=O)C[C@H]1C(=O)N(Cc2ccc(OC)cc2)C2=CCCCC[C@@]21C(=O)OC	-1	-3	.	-3	-1
O=C(COc1ccc(Br)cc1)Nc1ccccc1N1CCCC1	1.4*	2	2	1	0
COc1ccc(C(=O)N2CCC(Oc3cccnc3)CC2)c(OC)c1	-2	-3	.	0	1
Cc1ccc(NC(=O)c2c(C)noc2C)cc1	-1	-2	1	0	0
N/C(=N\OC(=O)c1ccccc1)c1cccnc1	0	8	1	1	2
c1nc(NCC2CCCO2)c2cc(-c3ccc4c(c3)OCO4)ccc2n1 (configuration not stated)	-1	2	.	1	.
COc1ccc2cc(C(=O)NCc3ccco3)c(=O)oc2c1	0	10*	2	2	2
C[C@@H]1ON(C)[C@H]2C[C@H]3c4[nH]c5ccccc5c4CCN3C(=O)[C@@H]12	1.0*	1	-1	3	1
CC(C)(C)N(Cc1cn(Cc2ccccc2)nn1)S(=O)(=O)c1ccc(N2CCCCC2)cc1Br	-1	0	.	-3	-2
Cc1cccc(-c2cccc3c4c([nH]c23)[C@@H]2C[C@H](N(C)C(=O)NC3CCCCC3)[C@H]([C@H](C)O)C(=O)N2CC4)c1	-1	3	.	-2	-1
COc1ccc(Nc2nc3ccccc3n2C)cc1	0	12*	6.4*	5	1
O=c1oc2ccccc2n1CSc1nc2ccccc2s1	0	11*	2	4	3
COC(=O)C1=C(C(=O)OC)[C@@]2([C@@H](Cc3ccc(C)cc3)Nc3ccccc3)C=C[C@@H]1O2	-2	-11	.	-4	.
Nn1c(SCC(=O)Nc2ccc(C(=O)O)cc2)nnc1-c1ccco1	-1	3	.	-1	0
CSc1ccc(/C=N/NC(=O)c2ccc(C)c(C)c2)cc1	-1	1	1	-1	0
COc1ccc(NS(=O)(=O)c2cccc(C(=O)NCC(c3ccc(OC)cc3)N3CCCCC3)c2)cc1 (configuration not stated)	-1	-3	0	0	2
O=C1CCC[C@H]2C[C@H](NCc3cccc(Cl)c3)CC[C@]23CCCN13	-1	-1	.	1	.
O=C(N(c1ccccn1)c1ccccn1)C12CC3CC(CC(Cl)(C3)C1)C2	-2	0	1	6.2*	0
CCCCC(=O)Nc1cnc(NC(=O)c2cccs2)cc1C	0	12*	2	4	2
O=C1C=C(c2cccc3c2Oc2ccccc2S3)C[C@@H](c2ccc3c(c2)OCO3)C1	0	-3	.	0	0
C/C(=N/NC(=O)CSc1nnc(-c2ccccc2)n1-c1ccc(Cl)cc1)c1cccc(O)c1	0	7	.	-1	-1
CC1CCN(Cc2ccc(NC(=O)CC3Oc4ccccc4NC3=O)cc2)CC1 (configuration not stated)	0	1	6.2*	3	0
CCOc1ccc(N(CC(=O)Nc2ccc(C)c(C)c2)S(C)(=O)=O)cc1	0	8	8.9*	4	1

Compound activity from PubChem BioAssay.
